# According to PubChem BioAssay (Tox21):
# Records with an inconclusive call do not appear. Entries that show only a call come without a potency. Activity calls are given as the source filed them. Unless noted, calls come from the whole dose curve; as a rule, active = well fitted curve in the direction sought with a large enough effect in the repeat runs; inconclusive = weak or mixed curves; inactive = no such curve, though single readings can be large; an effect the other way counts as inactive or inconclusive.
# What was measured:
# [1] = qHTS assay to identify small molecule antagonists of the glucocorticoid receptor (GR) signaling pathway - cell viability counter screen (AID 720693); note: nearly all actives have a fitted effect of over 55% in size; note: potency is the fitted concentration of half-maximal effect
# [2] = qHTS assay for identifying genotoxic compounds that show differential cytotoxicity against isogenic chicken DT40 cell lines with known DNA damage response pathways - wild type cell line (AID 743012); note: nearly all actives have a fitted effect of over 60% in size; note: potency is the fitted concentration of half-maximal effect
# How it was run: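 Viability of DNA repair-proficient chicken DT40 cells was assessed by CellTiter-Glo luminescence following 40 h compound exposure at 37 C/5% CO2.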
# [3] = qHTS assay for identifying genotoxic compounds that show differential cytotoxicity against isogenic chicken DT40 cell lines with known DNA damage response pathways - Rev3 mutant cell line (AID 743014); note: nearly all actives have a fitted effect of over 55% in size; note: potency is the fitted concentration of half-maximal effect
# [4] = qHTS assay for identifying genotoxic compounds that show differential cytotoxicity against isogenic chicken DT40 cell lines with known DNA damage response pathways - Rad54/Ku70 mutant cell line (AID 743015); note: nearly all actives have a fitted effect of over 60% in size; note: potency is the fitted concentration of half-maximal effect
# [5] = qHTS assay to identify small molecule antagonists of the androgen receptor (AR) signaling pathway - cell viability counter screen (AID 743033; note: nearly all actives have a fitted effect of over 45% in size; note: potency is the fitted concentration of half-maximal effect)
# [6] = biological target: Androgen receptor (Homo sapiens) (UniProt P10275); test: qHTS assay to identify small molecule antagonists of the androgen receptor (AR) signaling pathway (AID 743035; active = well fitted inhibition curve with a large enough effect in the signal ratio in the repeat runs, not every such curve was filed as active; the % refers to the signal ratio; note: potency is the fitted concentration of half-maximal effect)
# How it was run: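 Reporter HEK293 cells were exposed to compounds and R1881 overnight (16 h, 37C); beta-lactamase activity was then quantified by FRET fluorescence.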
# [7] = biological target: Androgen receptor (Homo sapiens) (UniProt P10275); test: qHTS assay to identify small molecule agonists of the androgen receptor (AR) signaling pathway (AID 743036; active = well fitted activation curve with a large enough effect in the signal ratio in the repeat runs, with a control signal flat, not every such curve was filed as active; the % refers to the signal ratio)
# How it was run: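 Beta-lactamase under UAS control, stably integrated in HEK293 GripTite cells, reports receptor activation. After 16 h compound treatment, cells received FRET substrate for 2 h at room temperature before fluorescence reading.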
# [8] = biological target: Androgen receptor (Homo sapiens) (UniProt P10275); test: qHTS assay to identify small molecule agonists of the androgen receptor (AR) signaling pathway using the MDA cell line (AID 743040; note: nearly all actives have a fitted effect of over 20% in size)
# How it was run: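 Luciferase read-out, ONE-Glo, 30 min RT. Cells: MDA-kb2 AR-luc, MMTV promoter with AR and GR response elements. Compound exposure 16 h, 37C, 0% CO2, after 5 h pre-incubation. qHTS agonist mode.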
# [9] = qHTS assay to identify small molecule antagonists of the androgen receptor (AR) signaling pathway using the MDA cell line - cell viability counter screen (AID 743041; note: nearly all actives have a fitted effect of over 45% in size; note: potency is the fitted concentration of half-maximal effect)
# How it was run: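 Cytotoxicity counter screen: MDA-kb2 AR-luc cells, compound + R1881, 16 h, 37C, 0% CO2; CellTiter-Fluor added at 15.5 h, fluorescence read after 30 min.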
# [10] = biological target: Androgen receptor (Homo sapiens) (UniProt P10275); test: qHTS assay to identify small molecule antagonists of the androgen receptor (AR) signaling pathway using the MDA cell line (AID 743042; note: nearly all actives have a fitted effect of over 55% in size)
# How it was run: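 MDA-kb2 breast carcinoma cells carrying MMTV-luciferase (AR/GR responsive) were co-treated with compounds and the agonist R1881 for 16 h at 37C. Inhibition read as ONE-Glo luminescence; CellTiter-Fluor fluorescence measured in parallel for cytotoxicity.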
# Sequence of Androgen receptor (Homo sapiens) (P10275 whole entry, looked up): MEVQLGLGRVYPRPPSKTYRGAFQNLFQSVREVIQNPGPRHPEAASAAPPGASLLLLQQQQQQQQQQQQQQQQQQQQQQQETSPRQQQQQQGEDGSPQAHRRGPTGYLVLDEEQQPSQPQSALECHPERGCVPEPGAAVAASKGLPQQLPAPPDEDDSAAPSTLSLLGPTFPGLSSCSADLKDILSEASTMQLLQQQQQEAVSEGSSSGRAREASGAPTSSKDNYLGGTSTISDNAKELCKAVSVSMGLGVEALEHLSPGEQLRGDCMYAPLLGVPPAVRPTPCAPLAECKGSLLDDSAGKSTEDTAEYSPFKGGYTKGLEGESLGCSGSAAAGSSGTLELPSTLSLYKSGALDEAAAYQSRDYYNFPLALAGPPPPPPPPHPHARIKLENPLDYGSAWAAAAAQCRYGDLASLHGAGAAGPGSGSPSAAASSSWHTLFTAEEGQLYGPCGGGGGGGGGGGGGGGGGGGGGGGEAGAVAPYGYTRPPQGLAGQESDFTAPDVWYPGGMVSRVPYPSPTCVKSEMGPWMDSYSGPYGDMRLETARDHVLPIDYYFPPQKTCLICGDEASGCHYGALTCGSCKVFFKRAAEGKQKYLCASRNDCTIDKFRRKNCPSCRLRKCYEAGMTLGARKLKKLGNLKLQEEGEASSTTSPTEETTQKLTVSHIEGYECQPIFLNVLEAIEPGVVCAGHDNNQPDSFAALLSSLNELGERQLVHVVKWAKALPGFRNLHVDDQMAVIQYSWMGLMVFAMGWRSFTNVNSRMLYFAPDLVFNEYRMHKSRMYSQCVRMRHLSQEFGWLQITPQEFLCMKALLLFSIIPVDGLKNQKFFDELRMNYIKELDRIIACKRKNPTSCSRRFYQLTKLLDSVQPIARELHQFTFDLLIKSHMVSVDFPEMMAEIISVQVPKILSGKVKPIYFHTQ
Structure (SMILES),Potency [1],Potency [2],Potency [3],Potency [4],Potency [5],Potency [6],outcome [7],outcome [8],Potency [9],Potency [10]
C[C@@H]1CN(CCCn2c3ccccc3c3ccccc32)C[C@H](C)N1,inactive,9.44 µM (active),7.5 µM (active),9.44 µM (active),–,–,–,–,–,–
C=C(C)[C@@H]1CCC2=CCC[C@@H](C)[C@]2(C)C1,inactive,27.3 µM (active),27.3 µM (active),15.4 µM (active),inactive,inactive,inactive,inactive,inactive,inactive
C[C@@]12CCC[C@H]1[C@@H]1CC[C@H]3C[C@@H](O)CC[C@]3(C)[C@H]1CC2,inactive,inactive,inactive,inactive,inactive,–,–,–,–,–
O=C(Nc1cccc2c(=O)cc(-c3nn[nH]n3)oc12)c1ccc(OCCCCc2ccccc2)cc1,inactive,inactive,inactive,inactive,inactive,–,–,–,–,–
C=C1c2cccc(O)c2C(O)=C2C(=O)[C@]3(O)C(O)=C(C(N)=O)C(=O)[C@@H](N(C)C)[C@@H]3[C@@H](O)[C@H]12,inactive,inactive,inactive,inactive,inactive,–,–,–,–,–
NC(=O)c1ccncc1,inactive,inactive,inactive,inactive,inactive,inactive,inactive,inactive,inactive,inactive
Cc1cc(C)cc(N)c1,inactive,inactive,inactive,inactive,inactive,inactive,inactive,inactive,inactive,inactive
COc1ccccc1N1CCN(CCCCNC(=O)c2ccc(-c3ccc(C(C)=O)cc3)cc2)CC1,inactive,inactive,inactive,inactive,inactive,–,–,–,–,–
CCOC(=O)c1ccc(C#Cc2ccc3c(c2)C(C)(C)CCS3)nc1,inactive,23.7 µM (active),29.8 µM (active),29.8 µM (active),inactive,–,–,–,–,–
CN1CCCC(n2nc(Cc3ccc(Cl)cc3)c3ccccc3c2=O)CC1 (stereo unspecified),inactive,11.9 µM (active),21.1 µM (active),16.8 µM (active),inactive,–,–,–,–,–
CN1C(=O)N(c2ccccc2Br)Cc2cnc(Nc3ccc4c(c3)OCC(CO)O4)nc21 (stereo unspecified),13.8 µM (active),7.7 µM (active),9.69 µM (active),6.86 µM (active),43.6 µM (active),–,–,–,–,–
CCCC(C(=O)OCCN(CC)CC)(c1ccccc1)c1ccccc1,inactive,8.41 µM (active),10.6 µM (active),18.8 µM (active),–,–,–,–,–,–
Cc1c(C)c2c(c(C)c1OC(=O)CCC(=O)OCCO)CC[C@@](C)(CCC[C@H](C)CCC[C@H](C)CCCC(C)C)O2,21.3 µM (active),11.9 µM (active),10.6 µM (active),11.9 µM (active),inactive,–,–,–,–,–
O=c1[nH]c2ccc(Cl)cc2o1,inactive,inactive,inactive,inactive,inactive,–,–,–,–,–
CCCCCCCC/C=C\CCCCCCCCO,inactive,inactive,inactive,inactive,inactive,–,–,–,–,–
CN1CCCN=C1COC(=O)C(O)(c1ccccc1)C1CCCCC1 (stereo unspecified),inactive,–,–,–,–,–,–,–,–,–

Structure (SMILES),Potency [1],Potency [2],Potency [3],Potency [4],Potency [5],Potency [6],outcome [7],outcome [8],Potency [9],Potency [10]
Oc1cc2c(cc1O)[C@H]1c3ccc(O)c(O)c3OC[C@@]1(O)C2,inactive,43.8 µM (active),22 µM (active),31 µM (active),–,–,–,–,–,–
COC(=O)CCS,inactive,inactive,inactive,inactive,inactive,–,–,–,–,–
CC(C)=CCC1C(=O)N(c2ccccc2)N(c2ccccc2)C1=O,inactive,16.8 µM (active),16.8 µM (active),16.8 µM (active),inactive,–,–,–,–,–
O=C(O)CCC(=O)C(=O)O,inactive,inactive,inactive,inactive,inactive,–,–,–,–,–
O=[N+]([O-])c1ccc(O/N=C/c2cc(Br)c(O)c(Br)c2)c([N+](=O)[O-])c1,inactive,inactive,inactive,–,–,–,–,–,–,–
CCC=CC#N,inactive,inactive,inactive,inactive,inactive,–,–,–,–,–
Nc1ccc(N=Nc2ccccc2)c(N)c1,inactive,53.3 µM (active),53.3 µM (active),59.8 µM (active),inactive,–,–,–,–,–
CN1CCCC(CC2c3ccccc3Sc3ccccc32)C1 (stereo unspecified),inactive,5.07 µM (active),7.17 µM (active),–,–,–,–,–,–,–
OCCN1CCN(CCCN2c3ccccc3Sc3ccc(Cl)cc32)CC1,inactive,3.59 µM (active),2.85 µM (active),4.52 µM (active),4.56 µM (active),–,–,–,–,–
OCCOCC#CCOCCO,inactive,inactive,inactive,inactive,inactive,–,–,–,–,–
COc1cc(C(=O)NC2CCN(C)CC2)ccc1Nc1ncc2c(n1)N(C1CCCC1)CC(F)(F)C(=O)N2C,22.5 µM (active),0.0044 µM (active),0.0025 µM (active),0.0056 µM (active),15.9 µM (active),0.0032 µM (active),–,inactive,62.8 µM (active),–
CC(=O)OCC(=O)NCCCOc1cccc(CN2CCCCC2)c1,inactive,inactive,inactive,inactive,inactive,inactive,inactive,inactive,–,inactive
CC1CC(OC(=O)C(O)c2ccccc2)CC(C)(C)N1C (stereo unspecified),inactive,inactive,inactive,inactive,inactive,–,–,–,–,–
O=C1CCCCCCCCCCOCCCCO1,inactive,inactive,–,–,–,–,–,–,–,–
Cc1cccc(N(C)C(=S)Oc2ccc3c(c2)CCC3)c1,inactive,–,–,–,–,–,–,–,–,–
c1ccc2c(c1)CCc1ccccc1N2,inactive,inactive,–,–,–,–,–,–,–,–
